From PubChem BioAssay
This is a sample that favours compounds with a hit; in the whole collection about 14% have one here.
HCMV antiviral: human cytomegalovirus inhibition. 410,000 tested, 4.5% active. activity change, negative = inhibition, % at 57.5 µM. HFF cells, HCMV-luciferase reporter, 72 h; stronger effect = lower value; in the data active = activity change below about -60%; inconclusive = no clear call, values can overlap the other calls; inactive = above about -39%
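Two compound doses tested in HFFs infected with HCMV-luciferase, MOI 1 PFU/cell, 72 h at 37C. Lysate luminescence read with OneGlo; data normalized against buffer-only and 10uM Salinomycin inhibitor controls.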
FBPA Giardia inh: blocks Giardia fructose-bisphosphate aldolase activity | A8B2U2 | purified Giardia FBPA | Potency, µM (titrated, usually from 59.6 µM), most hits filed as inhibitors | 290,000 tested, 0.71% active; also: nearly all actives have a fitted effect of over 55% in size
Target sequence (A8B2U2 whole entry, looked up): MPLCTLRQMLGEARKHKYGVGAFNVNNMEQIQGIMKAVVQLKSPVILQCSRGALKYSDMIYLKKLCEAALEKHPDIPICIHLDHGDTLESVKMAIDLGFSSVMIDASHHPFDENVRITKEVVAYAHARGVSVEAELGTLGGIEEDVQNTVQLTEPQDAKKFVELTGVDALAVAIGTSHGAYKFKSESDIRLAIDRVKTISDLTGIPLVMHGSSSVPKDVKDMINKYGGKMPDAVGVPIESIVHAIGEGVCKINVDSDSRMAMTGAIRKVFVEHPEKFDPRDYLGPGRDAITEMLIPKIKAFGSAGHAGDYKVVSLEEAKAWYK
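40 nM FBPA preincubated 10 min at RT with compound (up to 57.5 uM final), then substrate plus GAPDH/TPI/NAD/arsenate coupling and diaphorase/resazurin added. Fluorescence read after 20 min at RT, 525/598 nm.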
Sm TGR inh: inhibitors of Schistosoma mansoni thioredoxin glutathione reductase. purified TGR, DTNB reduction, TNB absorbance 405 nm. Potency, µM (series often up to 114 µM), usual class: inhibitors. Q962Y6. 360,000 tested, 3% active. AID 485364; also: nearly all actives have a fitted effect of over 60% in size
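First, TGR (20 nM dispensed) and NADPH were mixed with compound. Second, a 15 min room-temperature incubation followed. Third, further NADPH and then DTNB were added to start the reaction. Finally, TNB absorbance was monitored kinetically.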
Pf growth 48h: inhibits P. falciparum growth in the first generation, 48 h; P. falciparum luciferase growth in erythrocytes, 48 h; Potency, µM (titrated, usually from 28.7 µM), usual class: inhibitors; 310,000 tested, 5.9% active; AID 504832
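Compounds are pin-transferred into medium, infected erythrocytes (2% hematocrit, 0.1% parasitemia final) are added, and plates sit one parasite generation at 37 C in 5% CO2. Detection reagent is then added and luminescence measured.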
Pf growth 96h: inhibits malaria parasite growth, 96 h | P. falciparum luciferase reporter growth, 96 h | 320,000 tested, 6.9% active | AID 504834 | Potency, µM (titrated, usually from 28.7 µM), hits mostly inhibitors
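96 h incubation, 37 C, 5% CO2, of luciferase-reporter P. falciparum-infected RBCs (2% hematocrit, 0.05% parasitemia final) with test compounds; endpoint luminescence.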
Numbers stand for hits; ! = not active in a repeat; [ ] = another dose, or the depositor's remark. Unless noted, calls follow the shape of the dose curve; as a rule, active = well fitted curve in the direction sought with a large enough effect; inconclusive = small, poorly fitted or top-dose-only effect, or another doubt; inactive = no such curve, though single readings can be large; an effect the other way counts as inactive or inconclusive.

Screening O=C(NC(c1ccccc1)c1ccccc1)c1cccc(S(=O)(=O)NCc2ccccc2)c1 returned HCMV antiviral inconclusive, FBPA Giardia inh inactive, Sm TGR inh inactive, Pf growth 48h inconclusive and Pf growth 96h inconclusive.
`COCCNC(=O)c1c[nH]c2ccc(S(=O)(=O)N(C)c3ccc(C)c(C)c3)cc2c1=O` gave HCMV antiviral inactive, FBPA Giardia inh inactive, Sm TGR inh inactive and Pf growth 96h inconclusive.
For Cc1ccc(C(=O)N2CCC3(CC2)Oc2ccc(F)cc2C(=O)C32CC(c3cccnc3)=NO2)s1 (centres undefined) the results were HCMV antiviral inactive, FBPA Giardia inh inactive, Sm TGR inh inactive, Pf growth 48h 9.28µM and Pf growth 96h 13.1µM.
`CCc1ccc(NC(=O)COc2coc(CN3CCc4ccccc4C3)cc2=O)cc1` gave HCMV antiviral inactive, Sm TGR inh inactive, Pf growth 48h 9.3µM and Pf growth 96h inconclusive.
For CCOC(=O)c1c(C)oc2c1cc(NS(=O)(=O)c1ccc(C(=O)O)cc1)c1ccccc12 the results were HCMV antiviral inactive, FBPA Giardia inh inconclusive, Sm TGR inh 28.2µM, Pf growth 48h inactive and Pf growth 96h inactive.
Screening CCN(CC)c1ccc(/C=N/O)cc1 returned HCMV antiviral inactive, FBPA Giardia inh inactive, Sm TGR inh inactive, Pf growth 48h inactive and Pf growth 96h inactive.
Screening CC(=O)c1ccc(C(=O)N2CCCC(C(=O)c3cc(F)ccc3F)C2)s1 (centres undefined) returned HCMV antiviral inactive, FBPA Giardia inh inactive, Sm TGR inh inactive, Pf growth 48h inactive and Pf growth 96h inactive.
Screening O=C(Nc1ccc(N2CCCCC2)c(Cl)c1)c1ncn[nH]1 returned HCMV antiviral inactive, FBPA Giardia inh inactive, Sm TGR inh inactive, Pf growth 48h 0.465µM and Pf growth 96h inactive[5.75 µM].
For CCC1=C(OC(=O)N(CC)CC)N2C(=O)OC(=NCCOC)[C@]2(C)[C@H]2C1=CC[C@H]1C(=O)N(CC(=O)OC)C(=O)[C@H]12 the results were FBPA Giardia inh inactive.
CCN(CC)CCOC(=O)c1ccc(NC(=O)c2nn(C)c3c2COc2ccccc2-3)cc1 was read as HCMV antiviral -87 and Sm TGR inh inactive.
For CC(=O)Nc1ccc(-c2csc(Nc3cc(C)ccn3)n2)cc1 the results were HCMV antiviral -61.5, FBPA Giardia inh inactive, Sm TGR inh inactive, Pf growth 48h inactive and Pf growth 96h inactive.
For O=C(c1ccco1)N1CCn2cccc2C1c1ccccc1 (centres undefined) the results were HCMV antiviral inactive, FBPA Giardia inh inactive, Sm TGR inh 35µM, Pf growth 48h inconclusive and Pf growth 96h inactive.
`Cc1cc2c(c(=O)n1Cc1ccc3c(c1)OCO3)C(c1cccnc1)C(C#N)=C(N)O2` (centres undefined) gave HCMV antiviral inactive, FBPA Giardia inh inactive, Sm TGR inh inactive, Pf growth 48h 12µM and Pf growth 96h inactive[5.75 µM].
`O=S(=O)(/N=C(\Sc1ccccc1)c1ccccc1)c1ccc(Cl)cc1` gave HCMV antiviral inactive, FBPA Giardia inh inactive, Sm TGR inh inactive, Pf growth 48h inactive and Pf growth 96h inconclusive.
Screening O=C(NCCc1cccs1)c1ccc(CS(=O)Cc2ccc(Cl)cc2)o1 (centres undefined) returned HCMV antiviral inactive, Sm TGR inh 44.7µM, Pf growth 48h inactive and Pf growth 96h inconclusive.
Screening CCOc1ccc(CNC(=O)c2cnc3sc(N(CC)CC)nn3c2=O)cc1 returned HCMV antiviral inactive and Sm TGR inh inactive.
`CCCCNc1c(-c2ccc(OC)c(SC(C)CC)c2)nc2ccc(C)cn12` (centres undefined) gave HCMV antiviral -63!.
Screening COC(=O)CCC(=O)Nc1cc(S(=O)(=O)Nc2ccc(Cl)cc2)ccc1N1CCOCC1 returned HCMV antiviral inactive, FBPA Giardia inh inactive, Sm TGR inh inactive, Pf growth 48h inactive and Pf growth 96h inactive.
For O=C(c1cccc(F)c1)N1CCN(S(=O)(=O)Cc2ccccc2)CC1 the results were HCMV antiviral inconclusive, FBPA Giardia inh inactive, Sm TGR inh inactive, Pf growth 48h 2.94µM and Pf growth 96h inactive.
CCOC(=O)N/N=C/c1c(C)nn(-c2cccc(C(F)(F)F)c2)c1Cl was read as HCMV antiviral inconclusive, FBPA Giardia inh inactive, Sm TGR inh inactive, Pf growth 48h 2.08µM and Pf growth 96h 1.47µM.
Cc1cccc(NC(=O)C(c2ccccc2)N2Cc3ccccc3C2=O)c1C (centres undefined) was read as HCMV antiviral -73.8 and Sm TGR inh inactive.
Screening COc1ccccc1N1CCN(Cc2cc(COC(C)C)c3cccnc3c2O)CC1 returned HCMV antiviral -85 and Sm TGR inh inconclusive.
COc1ccc(NC(=O)c2cc(-c3ccc(F)cc3OC)n[nH]2)c(C)c1 was read as HCMV antiviral inactive.
COC(=O)C1C[C@@H]2C3=C(C(=O)[C@@](C)(NC(=O)c4ccccc4)C3[C@H](C(=O)OC)C1)[C@H](C)n1c(=O)n(-c3ccccc3)c(=O)n12 (some centres undefined) was read as FBPA Giardia inh inactive.
Cc1occc1C(=O)NNC(=S)NCc1ccc(Cl)cc1 was read as HCMV antiviral -69, FBPA Giardia inh inactive, Sm TGR inh inactive, Pf growth 48h inactive and Pf growth 96h inactive.
`CCC(Oc1nc2ccccc2nc1-c1ccccc1NC(C)=O)C(=O)c1ccccc1` (centres undefined) gave HCMV antiviral inactive, FBPA Giardia inh inactive, Sm TGR inh inactive, Pf growth 48h inconclusive and Pf growth 96h inconclusive.
O=C(COC(=O)c1ccccc1Nc1ccc(SC(F)F)cc1)NC1CC1 was read as HCMV antiviral -71.0, FBPA Giardia inh inactive, Sm TGR inh inactive, Pf growth 48h inconclusive and Pf growth 96h inactive.
`Cc1nc2ccc(NC(=O)c3cc(S(=O)(=O)N(C)c4ccccc4)ccc3Cl)cc2s1` gave HCMV antiviral inconclusive, FBPA Giardia inh inactive, Sm TGR inh inactive, Pf growth 48h 1.3µM and Pf growth 96h 0.37µM.
COc1ccc(C(=O)N2CCC3(CCCN(c4ncccn4)C3)CC2)cc1 was read as FBPA Giardia inh inactive.
CCOc1c(Cl)cc(CNCC(O)c2ccccc2)cc1OC (centres undefined) was read as HCMV antiviral inactive, FBPA Giardia inh inactive, Sm TGR inh inactive, Pf growth 48h 4.1µM and Pf growth 96h inactive.
For COc1ccc2c(c1)/C(=C\c1cccc(/C=C3/C(=O)Nc4ccc(OC)cc43)n1)C(=O)N2 the results were HCMV antiviral -98.0.
Screening COc1cc(OC)c2c(-c3ccccc3)cc(=O)oc2c1C(CCN1CCCC(C)C1)c1ccc2c(c1)OCO2 (centres undefined) returned HCMV antiviral inactive, FBPA Giardia inh inactive, Sm TGR inh inactive, Pf growth 48h 12µM and Pf growth 96h inconclusive.
COc1cccc(-c2cc(NCc3cccnc3)ncn2)c1 was read as FBPA Giardia inh inactive.
Screening Cc1cc(C(=O)CSc2nc(N)cc(=O)[nH]2)c(C)n1-c1ccc(OC(F)F)cc1 returned HCMV antiviral -106, FBPA Giardia inh inactive, Sm TGR inh inactive, Pf growth 48h inactive and Pf growth 96h inactive.
